PTAP TSG101 blk: blocks PTAP/TSG101 interaction to inhibit HIV-1 budding | Q99816 | Fluorescence polarization, FITC-PTAP peptide / Tsg101 binding | Potency, µM (titrated, usually from 115 µM), usual class: inhibitors | 340,000 tested, under 10 active | AID 493005; active = well fitted inhibition curve with a large enough effect in the main read-out, with a control signal flat, not every such curve was filed as active; inconclusive = small, poorly fitted or top-dose-only effect, or effect the other way, or a change in a side signal; inactive = no such curve, though single readings can be large or run the other way
Target sequence (Q99816 whole entry, looked up): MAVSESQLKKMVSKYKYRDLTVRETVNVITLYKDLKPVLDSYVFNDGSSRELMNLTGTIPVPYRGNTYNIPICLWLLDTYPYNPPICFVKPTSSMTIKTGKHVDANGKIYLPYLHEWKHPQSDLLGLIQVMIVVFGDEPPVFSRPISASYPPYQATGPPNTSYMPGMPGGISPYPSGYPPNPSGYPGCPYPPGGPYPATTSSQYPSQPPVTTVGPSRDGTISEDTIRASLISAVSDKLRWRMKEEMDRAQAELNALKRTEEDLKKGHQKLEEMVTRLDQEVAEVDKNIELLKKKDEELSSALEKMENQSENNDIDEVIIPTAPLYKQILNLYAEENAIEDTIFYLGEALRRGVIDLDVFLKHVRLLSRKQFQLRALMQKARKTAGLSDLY
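Fluorescence anisotropy tracks displacement of a FITC-tagged PTAP peptide (50 nM) from the Tsg101 binding domain (10 uM), following a 20 min room-temperature incubation at pH 7.5.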
PINK1 modulator: PINK1 expression modulation | PINK1 immunofluorescence, high-content cytometry, 24 h | Potency, µM (series often up to 76.6 µM), actives largely listed as activators | 410,000 tested, 0.2% active; active = well fitted activation curve with a large enough effect; inconclusive = small, poorly fitted or top-dose-only effect; cell line not stated here; note: nearly all actives have a fitted effect of over 65% in size
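Cells are seeded, rested 12 hours, then given compound at five concentrations or DMSO for 24 hours. After fixation, blocking and antibody staining, PINK1 amount and mitochondrial localization are scored; CCCP serves as control.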
KB-3-1 cytotox: KB-3-1 parental cell cytotoxicity; KB-3-1 viability, CellTiter-Glo ATP luminescence, 72 h; Potency, µM (series often up to 46.1 µM), hits mostly cytotoxic; 400,000 tested, 1.4% active; note: nearly all actives have a fitted effect of over 60% in size
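Luminescent ATP read-out (CellTiter-Glo) measures survival of drug-naive KB-3-1 cells after 72 h compound exposure at 37 °C. Titration series was screened from lowest to highest concentration, with DMSO vehicle plates as background controls.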
MCF10A rereplic: inducers of DNA re-replication in MCF 10A breast cells | MCF 10A DNA re-replication, Hoechst nuclear intensity, 48 h | Potency, µM (series often up to 46.1 µM), usual class: activators | 350,000 tested, 2.9% active; note: nearly all actives have a fitted effect of over 50% in size
KB-V1 cytotox: KB-V1 MDR subline cytotoxicity. 400,000 tested, 3.4% active. KB-V1 MDR cells viability, CellTiter-Glo, 72 h. Potency, µM (doses to about 46.1 µM), usual class: cytotoxic; note: nearly all actives have a fitted effect of over 60% in size
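In this primary screen, KB-V1 cells overexpressing P-gp are incubated with library compounds (lowest to highest concentration) for 72 h at 37 degrees C before a luminescent ATP viability read.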
SW480 rereplic: induces DNA re-replication in SW480 colon adenocarcinoma cells | SW480 DNA re-replication, Hoechst DNA content imaging, 48 h | Potency, µM (titrated, usually from 46.1 µM), usual class: activators | 340,000 tested, 1.8% active; note: nearly all actives have a fitted effect of over 55% in size
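250 cells/well; 23 nL cpd via pin tool; 48 hr, 37 C, 5% CO2; Hoechst 40 min; imager read of total nuclear intensity, ex 405/em 500-530 nm.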
Hits are given with their value; - = inactive; ? = inconclusive; . = not tested or not shown; ! = not confirmed by another sample. Hits are enriched below; roughly 6.8% of the tested compounds scored in any of these assays. Unless noted, calls come from the whole dose curve; as a rule, active = well fitted curve in the direction sought with a large enough effect; inconclusive = small, poorly fitted or top-dose-only effect, or another doubt; inactive = no such curve, though single readings can be large; an effect the other way counts as inactive or inconclusive.

SMILES | PTAP TSG101 blk | PINK1 modulator | KB-3-1 cytotox | MCF10A rereplic | KB-V1 cytotox | SW480 rereplic
COc1cc(NC(=O)CSc2cc(=O)n(C)c3ccccc23)cc(OC)c1OC | . | - | - | . | - | .
Cc1ccc(SCc2c(-c3ccccc3)nn(C)c2Cl)cc1 | - | - | - | 8.2µM | - | -
CCOC(=O)c1cc(-c2ccc(OC)cc2)n(CCC(=O)Nc2cccc(C(C)=O)c2)c1C | . | - | . | . | . | .
O=C(c1ccc2[nH]ccc2c1)N1CCOc2ccc(CN3CCN(c4ccccn4)CC3)cc2C1 | . | - | . | . | . | .
COC(=O)c1ccc(Cn2c(C)c(C(=O)NCc3ccc(C#N)cc3)sc2=O)o1 | . | - | - | . | 23µM | .
CC1CCCN(CC(=O)Nc2ccc(S(=O)(=O)N3CCCCC3)cc2)C1 (stereo not drawn) | - | - | - | - | - | ?
Cc1cc(C)n2nc(SCC(=O)Nc3ccc(O)cc3)nc2n1 | - | - | - | - | - | -
O=C(Nc1cccc(-c2csc(Nc3ccc(Cl)cc3)n2)c1)c1cccc(C(F)(F)F)c1 | - | ? | ? | 4.11µM | - | -
Cc1ccc(Cl)cc1Nc1nn2c(=O)c3ccc(C(=O)Nc4ccc(F)cc4)cc3nc2s1 | . | - | - | . | - | .
O=C(CCS(=O)(=O)c1ccc(Br)cc1)N1CCN(c2ccc(Cl)cc2)CC1 | - | - | - | - | 5.8µM | -
CCOC(=O)c1c(C)[nH]c(C(=O)COC(=O)COc2ccc(OC)cc2)c1C | - | - | - | - | 18µM | -
COc1cccc(N2CCN(C(=O)c3ccc(CS(=O)c4ccccc4C)o3)CC2)c1 (stereo not drawn) | - | - | 1.03µM | ? | ? | 5.8µM
CCc1ccccc1N(C)C(=O)c1cnc(N2CCOCC2)c2ccccc12 | . | - | - | . | - | .
CCCCCCCCCCCCN1[C@@H](CC(=O)O)c2cc(C(F)(F)F)ccc2S1(=O)=O | ? | ? | - | 16.4µM | - | -
Cc1ccc2nc(-c3ccc(NC(=O)CN4C(=O)c5ccccc5C4=O)cc3)sc2c1 | - | - | - | 16µM | ? | 21µM
COc1cccc(F)c1C(C[N+](=O)[O-])c1c(N)n(C)c(=O)n(C)c1=O (stereo not drawn) | - | - | ? | 7.3µM | ? | 4.1µM
O=C(Nc1ccc(Cl)cn1)c1ccc([N+](=O)[O-])o1 | - | - | - | 11.6µM | ? | 2.91µM
COc1cccc(C2=Cc3ccc(F)cc3C(CC(C)=O)N2c2ccc(-c3cncnc3)cc2)c1 (stereo not drawn) | . | - | ? | . | ? | .
O=C(CCS(=O)(=O)c1ccc(Br)cc1)N1CCN(c2ccc(F)cc2)CC1 | - | - | - | - | - | -
CCOc1ccc(C(=O)c2cn(CC(=O)Nc3ccc4c(c3)OCCO4)c3ccc(F)cc3c2=O)cc1 | . | - | - | . | - | .
COc1ccc(N=C2S/C(=C\c3cc(C)n(C)c3C)C(=O)N2CC(C)C)cc1 | - | - | - | - | 2.6µM | -
COc1ccc(N(CC(=O)Nc2cc(Cl)ccc2C)S(=O)(=O)c2c(C)noc2C)cc1 | - | - | 5.8µM | 4.1µM | ? | -
OC(COC(c1ccc(Cl)cc1)c1ccc(Cl)cc1)CN1CCN(c2ccccn2)CC1 (stereo not drawn) | - | - | 18µM | ? | ? | ?
COc1cccc(CN(C)C(=O)c2cc(COc3ccc4ncccc4c3)on2)c1 | - | - | 4.1µM | ? | 4.1µM | -
CN(C)/[N+]([O-])=N\Oc1cc(OC(=O)c2ccc(N)cc2)c([N+](=O)[O-])cc1[N+](=O)[O-] | . | - | . | . | . | .
SMILES | PTAP TSG101 blk | PINK1 modulator | KB-3-1 cytotox | MCF10A rereplic | KB-V1 cytotox | SW480 rereplic
O=C(NCc1ccccc1Cl)c1ccccc1Oc1ccccc1 | - | - | - | ? | 13µM | -
Cc1cc(/C=C(/C#N)C(=O)O)c(C)n1CCC(C)C | - | - | - | ? | - | -
Cc1cccn2c(=O)c3cc(C(=O)NCCc4ccc(S(N)(=O)=O)cc4)n(C)c3nc12 | . | - | . | . | . | .
CSc1nccc(-c2cc(Cl)c3c(c2)CC(CNC(=O)c2nonc2C)O3)n1 (stereo not drawn) | . | - | . | . | . | .
CCOc1c(CC2C(=O)Nc3ccc(Br)cc32)cccc1OC (stereo not drawn) | . | - | - | . | - | .
COCCOC(=O)C1=C(C)N(Cc2ccccc2)C(=O)NC1c1ccc(OC)cc1 (stereo not drawn) | - | - | - | ? | 13µM | -
CCOc1nc2c(c(=O)n(C)c(=O)n2C)n1Cc1ccccc1Cl | - | - | ? | - | 4.11µM | -

Screens from PubChem.
